Laboratory results published in PMC7862700, “An all-to-all approach to the identification of sequence-specific readers for epigenetic DNA modifications on cytosine”.

Legend:
Test in all cases: DAPPL (digital affinity profiling via proximity ligation, sequencing); 10 mM Tris-HCl pH 7.5, 50 mM NaCl, 1 mM DTT, 4% glycerol, room temperature, 30 min; GST-TFs on glutathione beads, 16-mer random dsDNA library, 0.1% formaldehyde crosslink after washing; high values mean tight binding
[1] = molecular target: T1, FLI1 (Homo sapiens, UniProt Q01543 1-452); conditions: protein: recombinant; tags: N-terminal GST; dsDNA, one strand shown
T1 sequence: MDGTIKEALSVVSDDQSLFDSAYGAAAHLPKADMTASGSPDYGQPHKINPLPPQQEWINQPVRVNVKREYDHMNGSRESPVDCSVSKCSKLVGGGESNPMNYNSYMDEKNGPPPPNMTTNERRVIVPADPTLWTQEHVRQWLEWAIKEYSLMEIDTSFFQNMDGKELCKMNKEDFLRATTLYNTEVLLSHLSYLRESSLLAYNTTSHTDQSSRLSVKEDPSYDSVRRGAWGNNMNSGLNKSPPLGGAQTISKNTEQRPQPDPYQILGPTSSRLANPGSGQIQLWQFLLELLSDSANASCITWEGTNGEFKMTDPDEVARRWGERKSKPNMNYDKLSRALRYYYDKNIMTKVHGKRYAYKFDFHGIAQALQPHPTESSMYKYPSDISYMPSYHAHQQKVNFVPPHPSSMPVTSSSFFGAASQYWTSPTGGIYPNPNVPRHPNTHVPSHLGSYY
Method in brief: (§1)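 Each value of binding signal is a hexamer's read frequency for a factor divided by the same hexamer's frequency in the tag-only sample. Barcoded, bead-captured GST fusions of human transcription factors made in yeast were pooled with that sample and incubated with 200 nmole of a random double-stranded 16-mer DNA library in Tris/NaCl/DTT/glycerol buffer at room temperature for 30 min. Washing, 0.1% formaldehyde crosslinking, proximity ligation, PCR and Illumina NextSeq500 sequencing followed.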

[2] = molecular target: T2, ELK1 (Homo sapiens, UniProt P19419 1-428); conditions: protein: recombinant; tags: N-terminal GST; dsDNA, one strand shown
T2 sequence: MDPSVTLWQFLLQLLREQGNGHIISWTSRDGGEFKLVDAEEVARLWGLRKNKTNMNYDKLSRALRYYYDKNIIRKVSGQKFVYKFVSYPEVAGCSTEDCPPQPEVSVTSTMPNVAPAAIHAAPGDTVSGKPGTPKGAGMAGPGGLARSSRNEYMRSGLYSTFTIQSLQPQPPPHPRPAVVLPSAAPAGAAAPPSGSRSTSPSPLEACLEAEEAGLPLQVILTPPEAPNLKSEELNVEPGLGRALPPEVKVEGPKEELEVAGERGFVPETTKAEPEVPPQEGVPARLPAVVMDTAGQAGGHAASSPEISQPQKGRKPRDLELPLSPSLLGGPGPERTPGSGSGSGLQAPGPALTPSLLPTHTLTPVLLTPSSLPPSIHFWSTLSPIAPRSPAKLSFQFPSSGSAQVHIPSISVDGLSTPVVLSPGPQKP
Method in brief: as §1

[3] = molecular target: T3, GABPA (Homo sapiens, UniProt Q06546 1-454); conditions: protein: recombinant; tags: N-terminal GST; dsDNA, one strand shown
T3 sequence: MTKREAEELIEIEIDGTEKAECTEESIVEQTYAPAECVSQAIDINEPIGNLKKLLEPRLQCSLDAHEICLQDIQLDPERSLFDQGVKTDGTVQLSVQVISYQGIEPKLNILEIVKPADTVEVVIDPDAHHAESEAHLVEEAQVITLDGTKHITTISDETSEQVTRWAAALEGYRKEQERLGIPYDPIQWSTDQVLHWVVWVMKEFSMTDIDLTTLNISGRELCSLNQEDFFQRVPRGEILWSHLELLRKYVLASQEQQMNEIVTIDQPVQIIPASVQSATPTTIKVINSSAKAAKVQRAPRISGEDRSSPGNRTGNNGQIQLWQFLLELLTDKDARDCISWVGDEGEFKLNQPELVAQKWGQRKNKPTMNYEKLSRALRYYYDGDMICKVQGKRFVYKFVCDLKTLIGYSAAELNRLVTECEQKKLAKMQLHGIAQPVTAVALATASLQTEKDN
Method in brief: as §1

[4] = molecular target: T4, ERG (Homo sapiens, UniProt P11308 1-479); conditions: protein: recombinant; tags: N-terminal GST; dsDNA, one strand shown
T4 sequence: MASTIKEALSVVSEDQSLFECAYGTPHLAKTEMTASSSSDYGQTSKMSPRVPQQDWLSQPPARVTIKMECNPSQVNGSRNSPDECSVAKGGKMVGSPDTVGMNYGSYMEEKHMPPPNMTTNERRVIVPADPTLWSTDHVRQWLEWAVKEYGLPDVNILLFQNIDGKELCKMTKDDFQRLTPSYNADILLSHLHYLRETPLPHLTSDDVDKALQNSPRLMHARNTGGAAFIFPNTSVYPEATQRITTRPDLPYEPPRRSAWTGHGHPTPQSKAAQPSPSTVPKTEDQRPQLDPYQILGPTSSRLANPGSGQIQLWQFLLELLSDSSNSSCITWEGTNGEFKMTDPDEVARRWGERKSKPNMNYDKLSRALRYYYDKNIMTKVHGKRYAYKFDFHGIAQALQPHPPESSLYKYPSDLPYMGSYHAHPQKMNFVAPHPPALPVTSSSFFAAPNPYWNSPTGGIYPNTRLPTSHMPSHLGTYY
Method in brief: as §1

[5] = molecular target: ELF1 (Homo sapiens, UniProt P32519 1-619); conditions: protein: recombinant; tags: N-terminal GST; dsDNA, one strand shown
Method in brief: as §1

[6] = molecular target: T5, EHF (Homo sapiens, UniProt Q9NZC4 1-300); conditions: protein: recombinant; tags: N-terminal GST; dsDNA, one strand shown
T5 sequence: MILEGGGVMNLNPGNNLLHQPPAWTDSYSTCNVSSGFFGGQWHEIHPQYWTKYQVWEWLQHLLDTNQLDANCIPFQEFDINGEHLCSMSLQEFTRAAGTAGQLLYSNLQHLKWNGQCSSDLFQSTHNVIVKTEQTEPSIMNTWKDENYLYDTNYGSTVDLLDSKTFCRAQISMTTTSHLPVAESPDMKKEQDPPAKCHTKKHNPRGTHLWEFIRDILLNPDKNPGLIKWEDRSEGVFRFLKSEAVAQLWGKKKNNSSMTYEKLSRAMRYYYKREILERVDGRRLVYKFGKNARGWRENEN
Method in brief: as §1

[7] = molecular target: SPI1 (Homo sapiens, UniProt P17947 1-270); conditions: protein: recombinant; tags: N-terminal GST; dsDNA, one strand shown
Method in brief: as §1

[8] = molecular target: SPIB (Homo sapiens, UniProt Q01892 1-262); conditions: protein: recombinant; tags: N-terminal GST; dsDNA, one strand shown
Method in brief: as §1

[9] = molecular target: T6, ELK3 (Homo sapiens, UniProt P41970 1-407); conditions: protein: recombinant; tags: N-terminal GST; dsDNA, one strand shown
T6 sequence: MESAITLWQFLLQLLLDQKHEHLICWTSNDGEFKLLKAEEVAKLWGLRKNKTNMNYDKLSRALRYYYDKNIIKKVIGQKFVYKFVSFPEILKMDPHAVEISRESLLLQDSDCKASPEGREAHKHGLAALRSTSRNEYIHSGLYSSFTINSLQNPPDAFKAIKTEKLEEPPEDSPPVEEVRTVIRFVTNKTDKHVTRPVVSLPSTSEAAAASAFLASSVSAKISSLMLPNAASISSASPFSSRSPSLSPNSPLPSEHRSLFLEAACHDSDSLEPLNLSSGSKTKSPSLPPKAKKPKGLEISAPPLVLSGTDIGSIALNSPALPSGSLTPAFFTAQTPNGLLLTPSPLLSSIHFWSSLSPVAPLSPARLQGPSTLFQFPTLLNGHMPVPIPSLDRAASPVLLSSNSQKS
Method in brief: as §1

[10] = molecular target: T7, FEV (Homo sapiens, UniProt Q99581 1-238); conditions: protein: recombinant; tags: N-terminal GST; dsDNA, one strand shown
T7 sequence: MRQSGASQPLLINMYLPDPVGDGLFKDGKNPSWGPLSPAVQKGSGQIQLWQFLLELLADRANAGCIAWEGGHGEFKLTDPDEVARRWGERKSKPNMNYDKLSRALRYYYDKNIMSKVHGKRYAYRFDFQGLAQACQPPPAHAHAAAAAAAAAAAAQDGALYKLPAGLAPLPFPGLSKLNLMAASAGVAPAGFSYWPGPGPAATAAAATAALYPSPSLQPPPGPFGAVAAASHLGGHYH
Method in brief: as §1

[11] = molecular target: ETV5 (Homo sapiens, UniProt P41161 1-510); conditions: protein: recombinant; tags: N-terminal GST; dsDNA, one strand shown
Method in brief: as §1

[12] = molecular target: HSF1 (Homo sapiens, UniProt Q00613 1-529); conditions: protein: recombinant; tags: N-terminal GST; chain copies: 3; dsDNA, one strand shown
Method in brief: as §1

[13] = molecular target: T8, SPIC (Homo sapiens, UniProt Q8N5J4 1-248); conditions: protein: recombinant; tags: N-terminal GST; dsDNA, one strand shown
T8 sequence: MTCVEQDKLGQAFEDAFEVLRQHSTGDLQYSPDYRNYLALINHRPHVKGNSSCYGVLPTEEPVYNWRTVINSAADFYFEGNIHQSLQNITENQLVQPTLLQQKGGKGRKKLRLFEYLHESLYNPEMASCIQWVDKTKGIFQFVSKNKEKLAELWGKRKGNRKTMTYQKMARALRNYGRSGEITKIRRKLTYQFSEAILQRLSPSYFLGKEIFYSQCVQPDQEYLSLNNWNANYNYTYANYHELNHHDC
Method in brief: as §1

[14] = molecular target: ELF4 (Homo sapiens, UniProt Q99607 1-663); conditions: protein: recombinant; tags: N-terminal GST; dsDNA, one strand shown
Method in brief: as §1

[15] = molecular target: T9, ELK4 (Homo sapiens, UniProt P28324-2 1-405); conditions: protein: recombinant; tags: N-terminal GST; dsDNA, one strand shown
T9 sequence: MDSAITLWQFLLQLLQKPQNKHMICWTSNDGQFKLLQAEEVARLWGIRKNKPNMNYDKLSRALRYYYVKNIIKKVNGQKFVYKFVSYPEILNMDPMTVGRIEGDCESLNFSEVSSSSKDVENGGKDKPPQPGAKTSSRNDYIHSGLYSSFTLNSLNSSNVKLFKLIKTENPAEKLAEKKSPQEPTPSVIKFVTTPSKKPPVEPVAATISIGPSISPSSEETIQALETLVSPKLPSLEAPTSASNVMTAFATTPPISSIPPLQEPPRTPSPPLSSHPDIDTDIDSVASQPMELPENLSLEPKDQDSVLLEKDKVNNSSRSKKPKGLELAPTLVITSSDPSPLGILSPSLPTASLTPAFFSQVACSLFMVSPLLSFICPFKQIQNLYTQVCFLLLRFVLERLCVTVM
Method in brief: as §1

[16] = molecular target: T10, ETV2 (Homo sapiens, UniProt O00321 1-342); conditions: protein: recombinant; tags: N-terminal GST; dsDNA, one strand shown
T10 sequence: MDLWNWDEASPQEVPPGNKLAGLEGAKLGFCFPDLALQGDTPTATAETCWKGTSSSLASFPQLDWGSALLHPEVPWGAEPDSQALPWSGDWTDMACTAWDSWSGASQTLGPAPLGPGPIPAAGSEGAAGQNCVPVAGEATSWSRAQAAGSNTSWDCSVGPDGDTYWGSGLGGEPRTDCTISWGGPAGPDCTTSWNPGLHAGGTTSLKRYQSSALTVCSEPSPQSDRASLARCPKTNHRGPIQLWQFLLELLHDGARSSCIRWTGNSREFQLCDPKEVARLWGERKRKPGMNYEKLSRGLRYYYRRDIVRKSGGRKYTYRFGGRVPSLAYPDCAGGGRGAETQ
Method in brief: as §1

[17] = molecular target: T11, ELF3 (Homo sapiens, UniProt P78545 1-371); conditions: protein: recombinant; tags: N-terminal GST; dsDNA, one strand shown
T11 sequence: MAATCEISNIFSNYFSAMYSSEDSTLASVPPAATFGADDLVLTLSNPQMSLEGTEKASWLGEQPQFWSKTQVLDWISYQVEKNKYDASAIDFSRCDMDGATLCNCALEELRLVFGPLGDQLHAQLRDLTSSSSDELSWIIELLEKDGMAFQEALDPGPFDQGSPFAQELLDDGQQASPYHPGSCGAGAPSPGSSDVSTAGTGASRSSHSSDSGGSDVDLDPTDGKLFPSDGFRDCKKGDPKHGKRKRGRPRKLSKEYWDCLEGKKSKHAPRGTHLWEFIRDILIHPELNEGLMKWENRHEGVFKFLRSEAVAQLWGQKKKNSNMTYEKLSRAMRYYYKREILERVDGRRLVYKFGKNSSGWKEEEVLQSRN
Method in brief: as §1

[18] = molecular target: CRX (Homo sapiens, UniProt O43186 1-299); conditions: protein: recombinant; tags: N-terminal GST; dsDNA, one strand shown
Method in brief: as §1

[19] = molecular target: ETV1 (Homo sapiens, UniProt P50549 1-477); conditions: protein: recombinant; tags: N-terminal GST; dsDNA, one strand shown
Method in brief: as §1

ELF4, sequence (Q99607 whole entry): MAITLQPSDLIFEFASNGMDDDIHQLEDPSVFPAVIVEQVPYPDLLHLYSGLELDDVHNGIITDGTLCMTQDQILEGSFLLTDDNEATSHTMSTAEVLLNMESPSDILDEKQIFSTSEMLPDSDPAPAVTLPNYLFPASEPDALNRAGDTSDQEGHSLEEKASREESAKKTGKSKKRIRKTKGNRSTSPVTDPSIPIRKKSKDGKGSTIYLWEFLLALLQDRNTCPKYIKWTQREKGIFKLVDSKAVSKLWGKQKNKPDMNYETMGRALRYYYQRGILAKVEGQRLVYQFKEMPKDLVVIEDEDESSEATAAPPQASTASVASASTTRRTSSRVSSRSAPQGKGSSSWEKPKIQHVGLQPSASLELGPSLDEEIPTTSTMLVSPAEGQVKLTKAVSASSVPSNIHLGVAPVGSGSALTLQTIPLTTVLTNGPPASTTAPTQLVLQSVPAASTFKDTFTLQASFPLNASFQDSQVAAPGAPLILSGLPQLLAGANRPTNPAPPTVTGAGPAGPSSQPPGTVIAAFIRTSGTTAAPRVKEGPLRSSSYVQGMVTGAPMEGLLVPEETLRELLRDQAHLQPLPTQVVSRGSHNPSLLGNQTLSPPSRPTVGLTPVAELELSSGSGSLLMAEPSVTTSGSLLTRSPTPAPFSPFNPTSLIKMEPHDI
SPIB, sequence (Q01892 whole entry): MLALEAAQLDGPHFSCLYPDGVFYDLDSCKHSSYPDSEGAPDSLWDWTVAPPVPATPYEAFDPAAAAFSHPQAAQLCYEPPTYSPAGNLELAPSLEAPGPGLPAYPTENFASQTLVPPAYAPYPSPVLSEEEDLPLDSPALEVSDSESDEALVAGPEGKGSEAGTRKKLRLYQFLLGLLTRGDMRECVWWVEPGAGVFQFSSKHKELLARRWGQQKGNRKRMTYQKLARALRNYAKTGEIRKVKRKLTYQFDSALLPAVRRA
ELF1, sequence (P32519 whole entry): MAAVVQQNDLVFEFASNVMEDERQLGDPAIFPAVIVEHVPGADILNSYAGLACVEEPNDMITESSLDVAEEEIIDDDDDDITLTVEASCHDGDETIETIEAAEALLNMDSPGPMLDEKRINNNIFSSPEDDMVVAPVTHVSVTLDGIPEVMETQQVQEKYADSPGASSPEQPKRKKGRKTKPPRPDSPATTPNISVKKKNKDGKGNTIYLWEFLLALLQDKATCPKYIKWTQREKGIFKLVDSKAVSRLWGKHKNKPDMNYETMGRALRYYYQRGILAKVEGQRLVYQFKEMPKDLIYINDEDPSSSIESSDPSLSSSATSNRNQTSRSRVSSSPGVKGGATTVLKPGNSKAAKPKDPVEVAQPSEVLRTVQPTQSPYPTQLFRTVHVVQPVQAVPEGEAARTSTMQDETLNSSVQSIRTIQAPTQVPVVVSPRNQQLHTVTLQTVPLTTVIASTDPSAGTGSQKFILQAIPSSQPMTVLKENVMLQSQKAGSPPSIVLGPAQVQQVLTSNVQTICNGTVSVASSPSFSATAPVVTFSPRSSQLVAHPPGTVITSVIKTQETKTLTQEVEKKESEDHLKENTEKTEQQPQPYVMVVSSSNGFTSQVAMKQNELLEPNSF
ETV1, sequence (P50549 whole entry): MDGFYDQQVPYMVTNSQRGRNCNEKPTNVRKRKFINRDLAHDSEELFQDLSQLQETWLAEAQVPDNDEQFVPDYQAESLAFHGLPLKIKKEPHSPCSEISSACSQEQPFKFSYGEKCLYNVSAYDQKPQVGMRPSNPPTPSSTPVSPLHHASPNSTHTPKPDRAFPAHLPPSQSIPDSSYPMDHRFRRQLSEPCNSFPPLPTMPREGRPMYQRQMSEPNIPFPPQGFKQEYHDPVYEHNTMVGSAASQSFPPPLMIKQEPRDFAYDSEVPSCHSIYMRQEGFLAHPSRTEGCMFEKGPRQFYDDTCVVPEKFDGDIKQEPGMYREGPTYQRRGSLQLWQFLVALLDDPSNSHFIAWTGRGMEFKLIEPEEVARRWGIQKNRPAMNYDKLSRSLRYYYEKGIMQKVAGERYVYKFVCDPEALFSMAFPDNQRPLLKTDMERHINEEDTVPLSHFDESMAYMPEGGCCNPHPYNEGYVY
ETV5, sequence (P41161 whole entry): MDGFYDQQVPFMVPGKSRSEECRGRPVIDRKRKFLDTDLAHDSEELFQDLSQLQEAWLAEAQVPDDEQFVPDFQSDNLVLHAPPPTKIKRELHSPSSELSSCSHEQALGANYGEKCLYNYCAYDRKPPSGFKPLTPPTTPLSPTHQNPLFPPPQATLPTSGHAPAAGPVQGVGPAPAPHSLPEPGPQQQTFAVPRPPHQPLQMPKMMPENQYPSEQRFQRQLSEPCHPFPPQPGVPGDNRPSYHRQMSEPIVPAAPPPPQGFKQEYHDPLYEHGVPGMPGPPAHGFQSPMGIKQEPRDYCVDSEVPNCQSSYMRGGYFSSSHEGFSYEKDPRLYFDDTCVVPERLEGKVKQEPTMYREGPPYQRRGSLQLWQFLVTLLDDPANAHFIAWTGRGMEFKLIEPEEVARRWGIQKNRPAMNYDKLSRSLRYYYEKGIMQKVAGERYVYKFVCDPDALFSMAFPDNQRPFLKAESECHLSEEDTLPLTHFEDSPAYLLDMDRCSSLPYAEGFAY
CRX, sequence (O43186 whole entry): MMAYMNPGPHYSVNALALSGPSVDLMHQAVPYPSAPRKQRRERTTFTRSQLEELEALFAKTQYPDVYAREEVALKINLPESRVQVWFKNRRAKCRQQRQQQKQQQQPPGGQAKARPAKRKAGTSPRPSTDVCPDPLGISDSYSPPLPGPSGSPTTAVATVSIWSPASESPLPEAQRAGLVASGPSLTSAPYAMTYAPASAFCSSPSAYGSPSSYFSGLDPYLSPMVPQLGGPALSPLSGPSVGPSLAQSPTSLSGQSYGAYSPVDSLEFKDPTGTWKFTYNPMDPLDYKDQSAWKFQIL
HSF1, sequence (Q00613 whole entry): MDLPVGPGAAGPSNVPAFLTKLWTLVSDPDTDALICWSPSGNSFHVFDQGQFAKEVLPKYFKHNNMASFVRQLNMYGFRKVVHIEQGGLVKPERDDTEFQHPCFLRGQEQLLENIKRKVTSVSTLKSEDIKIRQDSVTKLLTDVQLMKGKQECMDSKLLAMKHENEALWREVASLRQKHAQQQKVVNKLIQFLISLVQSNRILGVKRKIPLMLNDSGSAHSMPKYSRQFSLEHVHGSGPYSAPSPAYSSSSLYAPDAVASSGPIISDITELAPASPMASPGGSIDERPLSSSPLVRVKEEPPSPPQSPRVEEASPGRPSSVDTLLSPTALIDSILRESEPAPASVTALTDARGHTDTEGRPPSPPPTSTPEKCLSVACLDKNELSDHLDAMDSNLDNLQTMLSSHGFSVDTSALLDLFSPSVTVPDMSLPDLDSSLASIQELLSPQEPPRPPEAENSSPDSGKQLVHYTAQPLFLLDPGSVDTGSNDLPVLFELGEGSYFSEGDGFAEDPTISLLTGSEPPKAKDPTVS

CTCCTT
binding signal [1]: 1.92 fold enrichment (6-mer frequency, TF over GST control) | binding signal [2]: 1.72 fold enrichment (6-mer frequency, TF over GST control) | binding signal [3]: 1.7 fold enrichment (6-mer frequency, TF over GST control) | binding signal [4]: 1.82 fold enrichment (6-mer frequency, TF over GST control) | binding signal [5]: 1.94 fold enrichment (6-mer frequency, TF over GST control) | binding signal [6]: 1.64 fold enrichment (6-mer frequency, TF over GST control) | binding signal [7]: 1.71 fold enrichment (6-mer frequency, TF over GST control) | binding signal [8]: 1.82 fold enrichment (6-mer frequency, TF over GST control) | binding signal [9]: 1.65 fold enrichment (6-mer frequency, TF over GST control) | binding signal [10]: 1.75 fold enrichment (6-mer frequency, TF over GST control) | binding signal [11]: 1.62 fold enrichment (6-mer frequency, TF over GST control) | binding signal [12]: 1.61 fold enrichment (6-mer frequency, TF over GST control) | binding signal [13]: 1.86 fold enrichment (6-mer frequency, TF over GST control) | binding signal [14]: 1.8 fold enrichment (6-mer frequency, TF over GST control) | binding signal [15]: 1.67 fold enrichment (6-mer frequency, TF over GST control) | binding signal [16]: 1.7 fold enrichment (6-mer frequency, TF over GST control) | binding signal [17]: 1.96 fold enrichment (6-mer frequency, TF over GST control) | binding signal [18]: 1.57 fold enrichment (6-mer frequency, TF over GST control) | binding signal [19]: 1.69 fold enrichment (6-mer frequency, TF over GST control)
